PubChem BioAssay (NCI)
This is part of a sample that, as a whole, favours compounds with a hit. Of some 83,000 tested, about 20% had one in any assay.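 Each cell line was grown in a 96-well plate and treated with one concentration of compound for 48 hours. Values below 10 were considered active.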 Values without a mark were called inactive. Activity calls are given as the source filed them.

Legend:
Assay in all cases: NCI-60 one-dose screen, 48 h (100 = growth as untreated, 0 = no growth, -100 = all killed)
Conditions in all cases: 10 µM unless noted
NCI-H23 lung = test system: NCI-H23 lung
NCI-H226 lung = test system: NCI-H226 lung
NCI-H322M lung = test system: NCI-H322M lung
HOP-62 NSCLC = test system: HOP-62 NSCLC
NCI-H460 lung = test system: NCI-H460 lung
HOP-92 NSCLC = test system: HOP-92 NSCLC
NCI-H522 lung = test system: NCI-H522 lung
A549/ATCC NSCLC = test system: A549/ATCC NSCLC
786-0 renal = test system: 786-0 renal
COLO 205 colon = test system: COLO 205 colon
DU-145 prostate = test system: DU-145 prostate
K-562 leukemia = test system: K-562 leukemia
MALME-3M melanoma = test system: MALME-3M melanoma
MDA-MB-231 breast = test system: MDA-MB-231 breast
RXF 393 renal = test system: RXF 393 renal
SF-268 CNS = test system: SF-268 CNS
SF-295 CNS = test system: SF-295 CNS
SF-539 CNS = test system: SF-539 CNS
UACC-257 melanoma = test system: UACC-257 melanoma
M14 melanoma = test system: M14 melanoma

| Structure (SMILES) | growth (NCI-H23 lung) | growth (NCI-H226 lung) | growth (NCI-H322M lung) | growth (HOP-62 NSCLC) | growth (NCI-H460 lung) | growth (HOP-92 NSCLC) | growth (NCI-H522 lung) | growth (A549/ATCC NSCLC) | growth (786-0 renal) | growth (COLO 205 colon) | growth (DU-145 prostate) | growth (K-562 leukemia) | growth (MALME-3M melanoma) | growth (MDA-MB-231 breast) | growth (RXF 393 renal) | growth (SF-268 CNS) | growth (SF-295 CNS) | growth (SF-539 CNS) | growth (UACC-257 melanoma) | growth (M14 melanoma) |
| --- | --- | --- | --- | --- | --- | --- | --- | --- | --- | --- | --- | --- | --- | --- | --- | --- | --- | --- | --- | --- |
| COc1ccc(C(c2cc(OC)c(OC)c(OC)c2)N2CCCCC2)cc1 (stereo not given) | 59.3% | 55.5% | 47.9% | 29.8% | 19.4% | 44.1% | 19.9% | 49.1% | 38.8% | 16.1% | 64.2% | 18% | 55.3% | 53.1% | 26% | 47.2% | 18.7% | 27.7% | 54.9% | 23.3% |
| C[N+]1=C(/C=C/c2ccccc2Cl)C(C)(C)c2ccccc21 | 74.3% | 80% | 98.6% | 98.7% | 103% | 90.1% | 81.8% | 92.5% | 95.9% | 95.9% | 94.5% | 77.3% | 98.4% | 98% | 89.2% | 96.7% | 103% | 101% | 92% | 97.8% |
| CCOC(=O)c1ccc[nH]1 | 87.7% | 99.3% | 84.3% | 83.5% | 105% | 80.4% | 88.4% | 93% | 93.1% | 134% | 116% | 88.5% | 87.7% | 126% | 94.1% | 100% | 114% | 91.9% | 90.8% | 96.2% |
| COc1ccc(Nc2ncc(C#N)c(NCCCNC(=O)C3CCC3)n2)cc1 | 67.6% | 49% | 80.8% | 31.4% | 41.7% | 64.3% | 85.1% | 61.2% | 50.4% | 33.3% | 60.7% | 50.4% | 78.8% | 56.5% | -4.62% (active) | 30.7% | 76.8% | 28.5% | 113% | 70.9% |
| CCN(CC)CCN1C(=O)c2c(c3c4ccccc4[nH]c3c3ccc4ccccc4c23)C1=O | -67.8% (active) | 87.5% | 87% | 55.3% | 16.3% | 66.2% | 67.8% | -60.9% (active) | -96.7% (active) | 78.7% | -92.3% (active) | -33% (active) | -85.7% (active) | -78.9% (active) | 47.1% | -45% (active) | 48.3% | -85.7% (active) | 105% | -85% (active) |
| c1cc(OCCN2CCCC2)ccc1CNc1ccc2nc(CCC3CCCCC3)[nH]c2c1 | 81.9% | 51.3% | 78.2% | 57.8% | 52.6% | 25.3% | 63.2% | 50.2% | -60.1% (active) | -73.9% (active) | 65.2% | -11.7% (active) | -83.7% (active) | 11.2% | 42.2% | 58.3% | -30% (active) | -72.4% (active) | -77.8% (active) | -86.9% (active) |
| Cc1ccc(S(=O)(=O)OCC#CCOS(=O)(=O)c2ccc(C)cc2)cc1 | 59.3% | 84.3% | 93.9% | -12.9% (active) | 13.4% | 40.2% | -65.4% (active) | 17.1% | 74.5% | 52.6% | 52.2% | 40.2% | -65.9% (active) | 57.9% | 58.6% | 53.8% | 42.2% | 81.9% | 66.8% | 43.6% |
| O=C(NCCN1CCOCC1)OCc1ccc2c(Cl)cc(Cl)c(O)c2n1 | 72.8% | 94.6% | 66.9% | 47.8% | 63.7% | 77.3% | 81% | 56.8% | 81.9% | 109% | 57.7% | 31.7% | 73.4% | 93.8% | 77.3% | 57.3% | 49.2% | 77.9% | 89.1% | 54.6% |
| Cc1cc2oc(/C=C/c3ccccc3)cc(=O)c2c(C)c1Cl | 88.8% | 103% | 110% | 103% | 105% | 97% | 93.8% | 91.6% | 93.2% | 104% | 103% | 118% | 94% | 107% | 98% | 102% | 96.2% | 98.9% | 97% | 108% |
| Fc1ccc2[nH]cc(-c3nc(-c4c[nH]c5c(Cl)nccc45)cs3)c2c1 | 60.4% | 40% | 76.7% | 57.1% | 4.9% (active) | 36.4% | 16.7% | 22.5% | -19.4% (active) | 25.2% | 32% | 11.8% | 74.3% | 13.7% | 16.3% | 67.2% | 18.1% | 41.1% | -38.3% (active) | -5.3% (active) |
| CC(C)(Sc1cc(C(C)(C)C)c(O)c(C(C)(C)C)c1)Sc1cc(C(C)(C)C)c(OC(=O)CCC(=O)O)c(C(C)(C)C)c1 | 40% | 67.4% | 56.4% | 44.7% | 28.9% | 35.8% | 36.9% | 28.6% | 44.7% | 55% | 57.2% | 69.4% | 65.8% | 58.3% | 67% | 57.3% | 42.1% | 47.8% | 61.8% | 50.9% |
| Cc1ccc(C)c2c1sc1nc(N3CCOCC3)c(C#N)c(=O)n12 | 76.1% | 89.6% | 107% | 94.2% | 94.9% | 71.7% | 94.8% | 98.4% | 104% | 104% | 103% | 151% | 97.1% | 92% | 114% | 88% | 61.7% | 96.4% | 112% | 92.9% |
| COC(=O)[C@@]12CC=C(C)[C@]3(C[C@H](c4ccoc4)OC3=O)[C@H]1C=C[C@@H](O)[C@@]2(O)C(=O)OC | 100% | 116% | 88.7% | 91.3% | 111% | 102% | 66.3% | 84.9% | 97.4% | 110% | 98.3% | 94.1% | 104% | 110% | 114% | 98.1% | 96.4% | 98.7% | 82.1% | 101% |
| CCOC(=O)c1c(NC(=O)c2ccccc2)sc2c3c(ccc12)OCN(C)C3 | 12.8% | 87.8% | -11.3% (active) | 52.2% | -67.9% (active) | -4.6% (active) | -51.4% (active) | 22.2% | -79% (active) | -54.7% (active) | 11.6% | -53.3% (active) | -89.2% (active) | -74.7% (active) | -73% (active) | 9.19% (active) | -76.8% (active) | -43.7% (active) | -62.2% (active) | -74.2% (active) |
| Cc1ccc2cnc(N)c(C#Cc3cc(C(=O)Nc4ccc(CN5CCN(C)CC5)c(C(F)(F)F)c4)cnc3C)c2c1 | -29.6% (active) | 7.1% (active) | 17.8% | -35.9% (active) | -83% (active) | -32% (active) | -10.2% (active) | -85.5% (active) | -82.8% (active) | -41.2% (active) | -95% (active) | -43% (active) | -74.7% (active) | -70.5% (active) | -91.2% (active) | 17.4% | 37.4% | -85.9% (active) | 31.9% | -90.3% (active) |
| Cn1cc(-c2csc(-c3cn(C)c4ccccc34)n2)c2cnccc21 | 83.2% | 112% | 66.6% | 42.1% | -46.2% (active) | 55.5% | 16.7% | 15.3% | -87.9% (active) | -68% (active) | 29.2% | -39.2% (active) | -92.4% (active) | -17.7% (active) | -40.7% (active) | 45.1% | -73.1% (active) | -87% (active) | -58.2% (active) | -82.6% (active) |
